The list is not random: actives were taken first. Their share in the collection is about 12%.
HCV inh = inhibitors of hepatitis C virus infection. Potency, µM (top dose mostly 41.8 µM), for inactives: top-dose activity change, negative = inhibition, usual class: inhibitors. 3.4% of 340,000 active. AID 651820. Huh7.5.1 HCVcc-Cre infection, luciferase reporter, 44 h; note: % is set by controls: 0 for no effect and ±100 for the full control effect
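A cell-based infection assay in which seeded cells (1,000 per well) receive test compound after 4 h, are inoculated with HCVcc-Cre at approximately 0.5 moi, and are incubated 44 h before luminescence detection.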
SARS PLpro yeast = inhibitors of SARS-CoV papain-like protease in yeast; S. cerevisiae expressing SARS-CoV PLpro, growth rescue; Potency, µM (top dose mostly 32.9 µM), for inactives: at the highest dose activity, positive = growth rescue, hits mostly activators; 0.19% of 330,000 active; calls by dose curve; note: 0% is about no effect; nearly all actives have a fitted effect of over 55% in size
NS1 inh = blocks influenza NS1 protein function; 0.4% of 270,000 active; Potency, µM (highest dose often 46.1 µM), for the others: at the top dose activity, positive = more growth; calls by dose curve; note: actives are rising curves; nearly all actives have a fitted effect of over 50% in size
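OD600 was taken as the measure of yeast growth restored by compound in an NS1-expressing S. cerevisiae strain. Cells had been washed out of glucose medium and diluted 1:100 into galactose -URA medium, pH 6.0.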
Pf growth 96h = inhibits malaria parasite growth, 96 h | 6.9% of 320,000 active | P. falciparum luciferase reporter growth, 96 h | Potency, µM (highest dose often 28.7 µM), without a hit: at the highest dose activity change, negative = inhibition, usual class: inhibitors | AID 504834; note: % is set by controls: 0 for no effect and ±100 for the full control effect
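Two-generation exposure (96 h) targets delayed-death phenotype. Reporter parasites carrying integrated firefly luciferase, in red cells at 2% hematocrit and 0.05% parasitemia final, kept at 37 C, 5% CO2; luminescence loss indicates inhibition.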
AMA1 RON2 block = inhibitors of Plasmodium falciparum AMA1-RON2 interaction. AID 720542. 0.2% of 360,000 active. Potency, µM (doses to about 58.2 µM), inactives show at the highest dose activity change, negative = inhibition, actives largely listed as inhibitors. AlphaScreen AMA1-biotinylated RON2 peptide binding;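 note: 0% = vehicle wells and -100% = peptide control; nearly all actives have a fitted effect of over 45% in size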
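AMA1 (3D7) with his tag at 25 nM final met compounds first, then biotinylated RON2 peptide at 25 nM; detection used donor plus acceptor beads, 10 µg/mL apiece, read by AlphaScreen after 30 min at room temperature.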
Pf growth 48h = P. falciparum growth inhibition at 48 hours (one generation) | P. falciparum luciferase growth in erythrocytes, 48 h | Potency, µM (doses to about 28.7 µM), for the others: at the top dose activity change, negative = inhibition, actives largely listed as inhibitors | 5.9% of 310,000 active; note: % is set by controls: 0 for no effect and ±100 for the full control effect
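Erythrocytes infected with P. falciparum carrying an integrated firefly luciferase reporter (2% hematocrit, 0.1% parasitemia final) were exposed to compounds in RPMI 1640 with 0.5% Albumax at 37 C, 5% CO2. Growth inhibition was scored as reduced luminescence.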
Active calls of the source: *; ? = inconclusive; . = no result given; [ ] = remark or other dose. Unless noted, calls come from the whole dose curve; as a rule, active = well fitted curve in the direction sought with a large enough effect; inconclusive = small, poorly fitted or top-dose-only effect, or another doubt; inactive = no such curve, though single readings can be large; an effect the other way counts as inactive or inconclusive. Potency is the fitted concentration of half-maximal effect.

SMILES	HCV inh	SARS PLpro yeast	NS1 inh	Pf growth 96h	AMA1 RON2 block	Pf growth 48h
COc1ccc(S(=O)(=O)NC(C(=O)OCC(=O)Nc2ccc(N3CCOCC3)cc2)C(C)C)cc1 (configuration not stated)	11.7%	.	.	.	-1.7%	.
O=C(O)CSCCc1ccccc1	.	.	0.0%	.	.	.
CCOc1ccccc1C(=O)Nc1cc2c(cc1N1CCCC1)n(CC)c(=O)n2CC	?	2.6%	-26.9%	-12.5%	-23.0%	?
CCN(CC)CCn1c(=O)n(-c2ccc(Cl)cc2)c(=O)c2c3c(sc21)CN(C)CC3	3.98µM*	-6.0%	17.5%	-14.8%	14.1%	4.65µM*
CC(Sc1nnnn1C)C(=O)Nc1ccccc1-c1ccccc1 (configuration not stated)	5.3%	-1.7%	-6.6%	-70.0%	-1.9%	10.0%
CCCc1nc(NCc2ccccc2)c(C#N)c2c1CCCC2	8.8%	1.9%	-7.9%	?	1.4%	6.57µM*
O=C(NCCN1CCCC1)c1ccc2c(c1)N(Cc1cccc(Cl)c1)C(=O)c1ccccc1S2(=O)=O	?	-0.4%	8.8%	0.0%	-11.2%	8.28µM*
COc1ccc(-c2sc3cc4c(cc3c2C#CC2(N)CCCCC2)OCO4)cc1	22.4µM*	0.4%	.	?	-25.4%	13.1µM*
O=C(NCCN1CCOCC1)c1ccc2c(c1)N(Cc1cccc(F)c1)C(=O)c1ccccc1S2	-0.1%	2.7%	.	-12.8%	-6.5%	?
CCCC(C)(C)C(=O)N1CCC1(C)C(=O)Nc1cccc2ccccc12 (configuration not stated)	.	.	.	.	13.0%	.
CCOc1ccc(S(=O)(=O)N2CCC(C(=O)NCc3ccccc3CN3CCCC3)CC2)cc1	-29.7%	2.6%	.	13.1µM*	-7.6%	9.28µM*
COc1ccc(C(=O)N2CCN(c3ccc(NC(=O)c4cccnc4)cc3)CC2)cc1	-24.5%	-4.1%	-3.9%	-16.2%	3.8%	-8.7%
COc1cccc(CN(c2ccc3c(c2)CCC3)S(=O)(=O)c2ccc(-n3cnnn3)c(OC)c2)c1	-20.3%	-2.7%	29.6%	?	-1.7%	?
CCN1CCN(C(=O)c2ccc3c(c2)N(Cc2ccccc2)C(=O)c2ccccc2S3(=O)=O)CC1	-25.3%	-0.4%	-8.3%	23.0%	-4.4%	6.57µM*
Cc1ccc(NC(=O)CCN2CCC(Cc3ccccc3)CC2)cc1	-25.5%	-0.8%	-3.4%	10.4µM*	-5.8%	7.38µM*
CCOC(=O)c1c(-c2ccccc2)nnn1-c1nc(OCC)nc(N2CCCCC2)n1	6.31µM*	0.6%	-33.5%	33.9%	-1.6%	?
CC1CCCCN1S(=O)(=O)c1ccc(N(C(=O)c2cnccn2)C(C(=O)NC2CCCCC2)c2cccs2)cc1 (configuration not stated)	?	2.0%	-2.6%	8.28µM*	-4.0%	11.7µM*
Cc1ccc(CN2C(=O)c3ccccc3Sc3ccc(C(=O)NCCCN4CCOCC4)cc32)cc1	32.2%	22.5%	-3.9%	43.9%	4.9%	11.7µM*
c1csc(-c2nn3cnnc3c3ccccc23)c1	-14.9%	-4.0%	-0.9%	-0.3%	31.9%	0.0%
CCc1ccc(NC(=O)c2noc3c2CCCCC3)cc1	9.7%	0.6%	-6.3%	3.7µM*	-6.0%	135.2%
C/C(=N/N1CCN(Cc2cccc3ccccc23)CC1)c1ccco1	-4.6%	-1.9%	9.6%	1.7%	?	0.7%
COc1cc(OC)c(NC(=O)C2CCN(S(=O)(=O)c3ccc4c(c3)CC(C)N4C(C)=O)CC2)cc1Cl (configuration not stated)	?	8.8%	7.1%	0.0%	14.4%	0.0%
CCN(CC)S(=O)(=O)c1ccc(N2CCCC2)c(NC(=O)C2=COCCO2)c1	18.3%	-0.6%	.	-19.5%	-11.8%	14.6%
O=C(NC(=S)Nc1cccc(C(F)(F)F)c1)c1csnn1	-5.7%	-2.1%	3.9%	15.2%	101.8%	2.9%
CC(C)C[C@H]1CN=C(Nc2ccccc2)N1CC1CCCC1	-16.5%	6.4%	5.4%	?	5.5%	?
SMILES	HCV inh	SARS PLpro yeast	NS1 inh	Pf growth 96h	AMA1 RON2 block	Pf growth 48h
CC(=O)Oc1c(C)c2c3c(c1OC(C)=O)[C@@H](C)CC[C@@H]3[C@@H](C)C[C@H]2C=C(C)C	-29.2%	-0.4%	.	?	-7.3%	11.7µM*
COc1ccc(CCNC(=O)CN2C(=O)NC(c3ccccc3)(c3ccccc3)C2=O)cc1	?	-0.1%	.	.	-15.6%	.
CCOC(=O)c1nnn(-c2nc(OC)nc(N3CCCCC3)n2)c1-c1ccccc1	.	-2.0%	8.0%	?	.	?
Cc1ccc(C(=O)C2=C(O)C(=O)N(Cc3ccco3)C2c2ccc(N(C)C)cc2)o1 (configuration not stated)	5.0%	5.0%	?	11.7µM*	0.0%	?
Cc1ccc(SC[C@H](C)CN2CC[C@H](NC(=O)OCc3ccccc3)CCC2=O)cc1	-13.9%	-0.8%	17.5%	?	7.1%	-14.1%
COc1ccccc1OCC(=O)N/N=C/C=C/c1ccc([N+](=O)[O-])o1	?	-38.6%	-49.2%	1.47µM*	14.1%	4.15µM*
O=c1[nH]c(C2CCN(S(=O)(=O)c3ccccc3)CC2)nc2c1nnn2Cc1c(F)cccc1Cl	?	0.2%	16.2%	5.22µM*	3.2%	?
Cc1ccc(S(=O)(=O)N(C)C)cc1NC(=O)COC(=O)c1sc2cc(Cl)ccc2c1Cl	11.7%	-1.0%	-9.4%	62.3%	6.5%	11.7%
COc1cccc(C(c2c(NC(=O)c3ccco3)sc(C)c2C)N2CCOCC2)c1 (configuration not stated)	?	1.6%	.	3.29µM*	-5.1%	4.65µM*
Cc1ccc(NC(=O)CNCCCN2CCOCC2)cc1S(=O)(=O)N1CCCCC1	-5.4%	0.6%	7.4%	?	?	?
CC(C)Nc1nc(NC2CCCC2)nc(N2CCOCC2)n1	?	0.0%	.	5.22µM*	1.1%	?
CN(C)S(=O)(=O)c1cccc(NC(=O)c2cc(-c3cccs3)nn2-c2cccc(Cl)c2)c1	?	2.5%	28.3%	14.7µM*	5.9%	?
Cc1ccc(/C=N/NS(=O)(=O)c2ccc([N+](=O)[O-])cc2)o1	6.8%	-4.4%	-8.9%	?	52.5%	9.3%
CC(=O)N(CCc1ccccc1C)Cc1cc2ccc(C)cc2[nH]c1=O	9.5%	-0.6%	-0.4%	-26.9%	18.4%	-23.1%
Cc1ccc(SCc2nc3ncccn3c2Br)cc1	0.9%	0.4%	-3.8%	-4.9%	10.7%	-18.3%
COc1ccc(-c2nnc(SCC(=O)N3CCOCC3)o2)cc1	0.2%	8.3%	-5.1%	.	2.0%	140.6%
O=C(O)CSc1ccc(NC(=O)Nc2ccccc2F)cc1	7.4%	-1.9%	-2.6%	116.3%	13.4%	131.8%
O=C1N(c2ccccc2C(F)(F)F)O[C@@]1(c1ccccc1)C1CCCCC1	-8.0%	-13.8%	.	?	33.9%	1.47µM*
CCOC(=O)C1=CCN(S(=O)(=O)c2ccccc2Br)C1c1ccc(F)cc1 (configuration not stated)	.	.	.	.	11.3%	.
COc1ccc(C(=O)/C=C/c2cn(CC(O)CN3CCN(C)CC3)c3ccccc23)cc1OC (configuration not stated)	-75.4%	0.4%	7.9%	11.7µM*	-20.7%	4.65µM*
CCN(CC)S(=O)(=O)c1ccc(OC(C)C)c(NC(=O)C2=COCCO2)c1	?	-1.6%	.	8.28µM*	31.9%	?
